Measured values taken from ChEMBL document CHEMBL4513216, “Probing the Open Global Health Chemical Diversity Library for Multistage-Active Starting Points for Next-Generation Antimalarials” (ACS Infect Dis, 2020).
Screen size: about 68,000 compounds; about 2,700 (4%) showed an effect of 50% or more. The full list was thinned out, with strong results kept by preference.

Test system: Plasmodium berghei
Assay: Screen against P. berghei liver stage (PbLuc), transformed with Luciferase, at 2uM
Format: functional, HepG2
Conditions: tested at 2 uM

Row | Structure (SMILES) | INHIBITION [%]
1 | CCn1cnnc1C1CCN(C(=O)c2ccccc2F)CC1 | -19.35
2 | N#Cc1cccc(N2CCC3(CCC(=O)N(CCCO)C3)CC2)n1 | 58.18
3 | CC(C)OCc1ncn2c1CN(CC1CC1)CCC2 | -13.31
4 | Cc1cccc(CN2CCC3(CC2)CN(c2cnn(C)c2)C(=O)CO3)n1 | -29.81
5 | CO[C@H]1COCCN(C(=O)c2cc(C)oc2C(F)(F)F)C1 | 35.89
6 | Cc1nn(C)cc1C1=NS(=O)(=O)N(C)C(C(=O)Nc2ccc(Cl)cc2)=C1 | -13.02
7 | CCC(CO)NCc1ccc(-c2ccccc2)o1 (stereo not given) | 12.02
8 | CCN(CC)CCSc1ncnc2[nH]ncc12 | -57.02
9 | CC(CNC(=O)N1CCN(c2cnccn2)CC1)Cc1cccs1 (stereo not given) | 17.75
10 | CC(NCc1ccnc(OC2CCC2)c1)c1cnn(C)c1 (stereo not given) | 18.98
11 | Cc1nnsc1C(=O)N1CC[C@H](c2ccccc2)[C@@H]2[C@H]1CCCCN2C | 22.81
12 | O=C(CCc1ccc(C(F)(F)F)cc1)N1CCCS1(=O)=O | -24.72
13 | CC(C)NC(=O)C1CN(C(=O)c2ccccc2)CC12CCOCC2 (stereo not given) | 34.48
14 | CN1[C@@H](C(=O)NCC2CC2)C[C@H]2CN(Cc3ccsc3)C[C@H]21 | 1.29
15 | CCc1nccn1-c1cccc(C2CCN(C(=O)COC)CC2)n1 | 47.4
16 | CCc1nc(CN(C)C2CCN(Cc3nc(C4CC4)no3)C2)no1 (stereo not given) | -45.03
17 | CCn1ccnc1CNCC1CCCN1c1cccnn1 (stereo not given) | 39.92
18 | O=C(NCC1CCCN1CCc1ccccc1)NCC1(O)CCC1 (stereo not given) | 57.34
19 | Cn1cnc(S(=O)(=O)NCC2(O)CCc3ccccc3C2)c1 (stereo not given) | 53.33
20 | Cn1nc(Cn2cccn2)c2c1CN(Cc1ccsc1)C2 | 15.9
21 | O=C([C@H]1C[C@@H]2CCN(C3CCOCC3)C[C@H]2O1)N1CCCC1 | 18.65
22 | Cc1ccc(CNC(=O)Nc2nccs2)cn1 | -11.83
23 | N[C@H]1CN(C(=O)c2ccc3[nH]c(=O)c(=O)[nH]c3c2)C[C@@H]1c1ccccc1 | -6.88
24 | O=C(c1ccc(-n2cnnc2)cc1Cl)N1CCCC(O)(CO)CC1 (stereo not given) | 58.57
25 | CN(C)CCn1c2c(ccc1=O)CCN(C(=O)c1ccoc1)CC2 | 17.31
26 | Cc1ncccc1C(=O)Nc1ccc2ccn(CCN(C)C)c2c1 | 10.23
27 | COCCCNC(=O)C(C)n1nc(-c2ccco2)cc(N)c1=O (stereo not given) | -1.32
28 | CS(=O)(=O)CCCN1CCSCC1c1ccc(Cl)cc1 (stereo not given) | 62.51
29 | CCCNC(=O)C(C)n1nc(-c2ccc(C)o2)cc(N)c1=O (stereo not given) | 0.86
30 | CNC(=O)[C@@H](c1ccccc1OC)N1CCC[C@H]1C(=O)N1CC[C@@H](O)C1 | 50.91
